MCF10A rereplic: A quantitative high throughput screen for small molecules that induce DNA re-replication in MCF 10a normal breast cells; 350,000 tested, 2.9% active; Potency, µM (doses to about 46.1 µM), for inactives: top-dose activity, positive = re-replication, usual class: activators; MCF 10A DNA re-replication, Hoechst nuclear intensity, 48 h; note: potency is the fitted concentration of half-maximal effect; % of control where 0% means no effect; nearly all actives have a fitted effect of over 50% in size
PINK1 modulator: A Quantitative High throughput Screen to Identify Chemical Modulators of PINK1 Expression | PINK1 immunofluorescence, high-content cytometry, 24 h | Potency, µM (series often up to 76.6 µM), for the others: at the top dose activation (PINK1 increase), usual class: activators | 410,000 tested, 0.2% active; active = well fitted activation curve with a large enough effect; inconclusive = small, poorly fitted or top-dose-only effect; cell line not stated here; note: potency is the fitted concentration of half-maximal effect; % of control where 0% means no effect; nearly all actives have a fitted effect of over 65% in size
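PINK1 protein, normally rapidly degraded, was detected by immunofluorescence after 24 hour compound treatment of a stable cell line. Titration data (5 concentrations) came from laser-scanning cytometry, with CCCP-treated wells as controls.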
IL1B secr inh: qHTS for Inhibitors of Inflammasome Signaling: IL-1-beta AlphaLISA Primary Screen; activity change, % at 57.5 µM; 360,000 tested, 4.7% active; THP-1 LPS/ATP IL-1B secretion, AlphaLISA, 16 h; active compounds read low; in the data active = activity change below about -50%; inconclusive = mostly about -30% to -49%; note: % is set by controls: 0 for no effect and ±100 for the full control effect
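Secreted IL-1B measured by AlphaLISA bead assay after 16 h compound exposure of THP-1 cells; compounds (final up to 57.5 uM) added 1 h before LPS (250 ng/mL) and ATP (1.25 mM) stimulation; lower signal means less secretion.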
ATXN2 expr inh: Primary qHTS for Inhibitors of ATXN expression. AID 1745845, 2022. 360,000 tested, 0.72% active. Potency, µM (series often up to 57 µM), for the others: top-dose activity change, negative = inhibition, actives largely listed as inhibitors. HEK-293 ATXN2-luciferase reporter, luminescence, 24 h; note: potency is the fitted concentration of half-maximal effect; % is set by controls: 0 for no effect and ±100 for the full control effect; nearly all actives have a fitted effect of over 55% in size
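ATXN2-luciferase reporter cells (luciferase flanked by upstream and downstream ATXN2 gene portions) were treated 24 h at 37 °C with compounds at up to 57 uM. SteadyGlo luminescence gave expression; GF-AFC fluorescence gave viability.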
SW480 rereplic: A quantitative high throughput screen for small molecules that induce DNA re-replication in SW480 colon adenocarcinoma cells | Potency, µM (doses to about 46.1 µM), inactives show at the top dose re-replication activation, actives largely listed as activators | AID 624297, 2012 | SW480 DNA re-replication, Hoechst DNA content imaging, 48 h | 340,000 tested, 1.8% active; note: potency is the fitted concentration of half-maximal effect; % of control where 0% means no effect; nearly all actives have a fitted effect of over 55% in size
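250 cells/well; 23 nL cpd via pin tool; 48 hr, 37 C, 5% CO2; Hoechst 40 min; imager read of total nuclear intensity, ex 405/em 500-530 nm.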
ATXN viability: Viability Counterscreen for Primary qHTS for Inhibitors of ATXN expression. S2 cells (HEK-293 line with an ATXN2-luciferase reporter) viability, CellTiter-Fluor protease fluorescence, 24 h. Potency, µM (highest dose often 56.7 µM), most hits filed as cytotoxic. 400,000 tested, 0.49% active. AID 651635, 2014; note: potency is the fitted concentration of half-maximal effect; nearly all actives have a fitted effect of over 40% in size
* marks the source's active call; other numbers are inactive results; i = inactive; ? = inconclusive; . = no result shown; [ ] = remark or other dose. An excerpt weighted towards active compounds, which were near 7.1% of everything screened. Unless noted, calls come from the whole dose curve; as a rule, active = well fitted curve in the direction sought with a large enough effect; inconclusive = small, poorly fitted or top-dose-only effect, or another doubt; inactive = no such curve, though single readings can be large; an effect the other way counts as inactive or inconclusive.

SMILES	MCF10A rereplic	PINK1 modulator	IL1B secr inh	ATXN2 expr inh	SW480 rereplic	ATXN viability
CC(C)c1ccc2c(c1)NC(c1ccc(F)cc1)=NC(c1cccs1)=N2	.	1.4%	.	3.7%	.	?
Cc1cc(C)nc(S[C@@H]2C[C@@H](C(=O)N3CCCN(C)CC3)N(Cc3cc(F)ccc3F)C2)n1	.	2.1%	.	.	.	i
CC(C)c1ccccc1OCC(O)CN1CCN(S(=O)(=O)c2ccc([N+](=O)[O-])cc2)CC1 (configuration not stated)	8.1%	2.1%	-83.4*	?	27.0%	i
O=C(Nc1cccc(Cl)c1)c1ccc(NCCCN2CCOCC2)c([N+](=O)[O-])c1	?	2.0%	-50.9*	?	-0.6%[9.22 µM]	?
CCOc1ccccc1C(=O)N1CCN(c2cccc(Cl)c2)CC1	?	6.3%[38.3 µM]	44.8	0.0%	0.411µM*	i
Cc1ccc(CN2C(=O)N/C(=C\c3ccc(-c4ccc(C(=O)O)cc4C)o3)C2=O)cc1	?	-0.6%	-14.0	.	7.31µM*	i
COc1ccc(NC(=O)Nc2ccc(Cc3ccncc3)cc2)c(OC)c1	?	1.1%	-51.4*	-1.7%	-6.2%	i
FC(F)(F)c1nc(-c2ccncc2)ncc1-c1nnnn1-c1ccccc1	1.6%	-2.9%	22.3	-5.4%	-8.7%	i
Clc1ccc(Nc2nc(-c3ccccc3)c3cc(Cl)ccc3n2)cc1	.	-0.1%	.	.	.	.
COc1ccc(NC(=O)/C=C/c2cc(Br)ccc2OC)cc1	?	5.1%	-16.0	-15.9%	-0.7%	i
CCc1ccc2[nH]c(=O)c(CN(Cc3ccccc3OC)C(=O)Nc3ccccc3OC)cc2c1	?	2.1%[38.3 µM]	-60.3*	-16.8%	7.0%	i
Nc1cc2c(cc1N)-c1ccccc1C2	?	0.1%	-51.8*	68.2%	?	i
Cc1cc(C)cc(NC(=O)/C=C/c2ccc([N+](=O)[O-])s2)c1	4.11µM*	?	-101.8*	?	?	i
CCCSc1cc(NCCOC(=O)CCC)c([N+](=O)[O-])c2nonc12	?	1.5%	-19.1	-19.3%	7.8%	?
Cc1cccn2c(=O)c3cc(C#N)c(=N)n(Cc4cccnc4)c3nc12	0.3%	-1.4%	1.2	-10.3%	0.6%	i
COc1cccc(C(=O)/C=C/c2ccc(OCC#N)c(OC)c2)c1	9.2µM*	-3.0%	-101.9*	?	23.1µM*	.
COc1cccc(-c2nc(S(=O)(=O)c3ccc(Cl)cc3)c(NCc3ccccc3)o2)c1	.	-0.1%	.	.	.	.
CCC(/C=C1\Sc2ccc(OC)cc2N1CC)=C\c1sc2ccc(OC)cc2[n+]1CCCS(=O)(=O)[O-]	-7.4%	18.7%	?	?	-3.4%	22.4µM*
O=C(N/N=C/c1sc(N2CCOCC2)nc1-c1ccccc1)c1ccccc1Cl	0.0%	2.4%	-57.4*	0.2%	3.4%	.
CCN(C(=O)c1ccco1)c1nc(CC(=O)Nc2ccc(Cl)cc2)cs1	11.6µM*	4.8%[38.3 µM]	-9.7	-24.9%	11.6µM*	?
COc1ccc(/C=N/Nc2ncnc(Cl)c2N)cc1OC	?	5.3%	-15.4	14.3%	-34.5%	i
CO/N=C/c1ccc(N2CCN(C(=O)c3ccc(Cl)cc3Cl)CC2)c([N+](=O)[O-])c1	11.1%	-21.2%[38.3 µM]	-61.8*	-31.3%	15.4%	i
Cc1cc(C)n(-c2nc(N(c3ccccc3)c3ccccc3)nc(-n3nc(C)cc3C)n2)n1	?	2.9%[38.3 µM]	-84.0*	10µM*	17.3%	8.91µM*
O=C(Nc1ccc2nc3n(c(=O)c2c1)CCCC3)c1ccccc1F	-0.1%	2.9%	-11.2	64.1%	-22.3%	i
NC(=O)c1ccc(NC(=O)COC(=O)c2ccc(Br)c(S(=O)(=O)N3CCOCC3)c2)cc1	0.5%	1.0%	-60.2*	-3.0%	0.7%	i
CCn1c(C)c(CS(=O)(=O)c2ccccc2)[nH]c1=O	7.31µM*	2.6%	-6.0	0.7%	8.2µM*	i
COc1ccc(NC(=O)c2ccco2)cc1NC(=O)C(C)(C)Oc1ccc(Cl)cc1	.	2.9%	.	?	.	?

Source: PubChem (National Center for Advancing Translational Sciences (NCATS))
